The record followed here is PubChem BioAssay AID686978 (National Center for Advancing Translational Sciences (NCATS), 2013).

Each structure is given as a SMILES string. Hit rate of the full screen: of about 420,000 compounds, about 64,000 (15%) were called active. Roughly 27% stayed inconclusive and do not appear here. Calls come from the whole dose curve; as a rule, active = well fitted inhibition curve with a large enough effect; inconclusive = small, poorly fitted or top-dose-only effect; inactive = flat fitted curve, though single readings scatter. These entries were drawn from the full list.
% is set by controls: 0 for no effect and ±100 for the full control effect; potency is the fitted concentration of half-maximal effect.

This experiment is described as follows: qHTS for Inhibitors of human tyrosyl-DNA phosphodiesterase 1 (TDP1): qHTS in cells in absence of CPT. Note: nearly all actives have a fitted effect of over 55% in size. The settings on record: DT40 Tdp1-/- hTDP1 cells, no CPT, ATP luminescence, 48 h; activity change, negative = growth inhibition: at 46.2 µM (top of the series). The method in brief: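 Readout: luminescence from CellTiter-Glo after 30 min in the dark at RT. Cells: DT40 Tdp1-/- with stable hTDP1, 400/well. Exposure: compounds alone, ≥48 hr, 37 °C.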
On to `CCC(=O)Nc1ccccc1N1CCN(S(C)(=O)=O)CC1`, for which the “activity change, negative = growth inhibition” value is -13.9% (inactive). As for `COc1ccc(C(C(=O)NC(C)(C)C)N(C(=O)Cn2nnc3ccccc32)c2ccc(C(C)=O)cc2)cc1O` (stereo not given), the “activity change, negative = growth inhibition” value is -0.0142% (inactive). Regarding `Cc1ccc(Cn2c(=O)n(Cc3nc(-c4ccccc4)no3)c(=O)c3cc4c(cc32)OCO4)cc1`, the “activity change, negative = growth inhibition” value was 10.7% (inactive). Same read-out and setting: to `Cn1ncc2c(Nc3cccc4ccccc34)ncnc21` belongs -26.8% (inactive); to `CCCc1cc(=O)oc2c(C)c(OCC(=O)Nc3ccccn3)ccc12`, -16% (inactive); to `COC(=O)c1ccc(C2NC(=O)NC(C)=C2C(=O)N(C)C)cc1` (stereo not given), -2.25% (inactive). On the same count and under the same terms, next, `COC(=O)C(NC(C)=O)(Nc1nc2c(s1)CCCC2)C(F)(F)F` (stereo not given): -25.1% (inactive).

With `Cn1ncc2c(N3CCCCC3)nc(NCCCO)nc21`, the “activity change, negative = growth inhibition” value was -1.11% (inactive).

As for `COc1cc(OC)c(NC(=O)c2cc(S(=O)(=O)N3CCCC3)cn2C)cc1Cl`, the “activity change, negative = growth inhibition” value is -7.62% (inactive).

With `O=C(CC1NCCNC1=O)Nc1ccc(Oc2ccccc2)cc1` (stereo not given), the “activity change, negative = growth inhibition” value was 0.505% (inactive).

On to `CNc1ncnc2ccc(-c3cccc(NS(C)(=O)=O)c3)cc12`, for which the Potency is 18.4 µM (active). As to `CN(C)c1ccc(C2Nc3ccccc3C(=O)N2NS(=O)(=O)c2ccccc2)cc1` (stereo not given), the “activity change, negative = growth inhibition” value is -1.24% (inactive). The same measure, in the same setting: next, `CCN(C(=O)CSc1nc(N)cc(=O)[nH]1)C1CCS(=O)(=O)C1` (stereo not given): 23% (inactive). For `CCOC(=O)CN1C(=O)C(=O)c2cc(C)ccc21`, the Potency was 14.6 µM (active).

For the compound `COC(=O)c1ccc(Sc2ccc(F)cc2)c(N)c1`, the “activity change, negative = growth inhibition” value is -25% (inactive).

In the case of `O=S(=O)(c1ccccc1)c1nc(-c2ccccc2F)oc1NCc1cccnc1`, the “activity change, negative = growth inhibition” value was 5.86% (inactive). Same read-out and setting: next, `CCOC(=O)C1CCN(Cc2c(C(=O)N3CCOCC3)nc3c(C)cccn23)CC1`: -8.96% (inactive); `CCOC(=O)Cc1cc(=O)[nH]c(=O)[nH]1`: -0.765% (inactive). For `CN(C(=O)COC(=O)Cc1ccccc1[N+](=O)[O-])C1CCS(=O)(=O)C1` (stereo not given), the “activity change, negative = growth inhibition” value is -9.32% (inactive). Consider `COc1ccccc1/C=C/c1nc(C#N)c(NC(C)c2ccccc2)o1` (stereo not given), for which the Potency is 16.4 µM (active).

Turning to `C/C(=N/NC(=O)CCc1ccccc1)c1ccco1`, the “activity change, negative = growth inhibition” value was 18% (inactive). For the compound `COc1ccc(OC)c2[nH]c(=O)c(CCNC(=O)C(C)(C)C)cc12`, the “activity change, negative = growth inhibition” value is -3.77% (inactive). As to `CCOC(=O)c1ccc2c(c1)nc(SCC(=O)NC(C)C)n2CC`, the “activity change, negative = growth inhibition” value is -1.77% (inactive).

Take `C#CCOCCOCCOCCNc1nc(N2CCN(C(=O)[C@H](CCC(=O)O)n3cc(CN)nn3)CC2)nc(N2CCN(C(=O)[C@H](CCC(=O)O)n3cc(CN)nn3)CC2)n1`: the “activity change, negative = growth inhibition” value was -1.32% (inactive). In the case of `Cc1ccc(CNS(=O)(=O)c2ccc(-c3cc(C(F)(F)F)on3)s2)cc1`, the “activity change, negative = growth inhibition” value was -19.5% (inactive).

With `O=P(O)(CP(=O)(c1ccccc1)c1ccccc1)c1ccccc1`, the “activity change, negative = growth inhibition” value was 5.73% (inactive). Take `COc1ccc(/C=N/N=C2/C(=O)Nc3ccccc32)cc1O`: the “activity change, negative = growth inhibition” value is -21.8% (inactive). For the compound `CCn1cc(C(=O)N2CCN(c3cc(Cl)ccc3C)CC2)c(=O)c2cc(S(=O)(=O)N3CCCC3)ccc21`, the Potency was 25.9 µM (active). As to `O=C(NCc1ccco1)c1cccc(-c2ccc3nncn3c2)c1`, the “activity change, negative = growth inhibition” value is -12.4% (inactive).

With `Cn1c(C(=O)NCCN2CCc3ccccc3C2)cc2c(=O)[nH]c3ccccc3c21`, the Potency is 16.4 µM (active). Consider `CCC1=Nc2cc(C(=O)NCC(C)c3ccccc3)ccc2Sc2ccc(C)cc21` (stereo not given), for which the Potency is 23.1 µM (active). As to `CCCC[C@@H]1CN=C(N)N1CCc1cccc(F)c1`, the Potency was 5.8 µM (active). Consider `COC(=O)C1(C)NC(c2ccccc2OC)C2C(=O)N(c3ccccc3)C(=O)C21` (stereo not given), for which the “activity change, negative = growth inhibition” value was 9.08% (inactive). With `[O-][n+]1c2c(nn1-c1ccc(Cl)c(Cl)c1)-c1nonc1CC2`, the “activity change, negative = growth inhibition” value was -14.7% (inactive). For the compound `Cc1ccc(N(Cc2cc(=O)[nH]c3ccccc23)C(=O)CCl)cc1`, the Potency was 2.31 µM (active). Consider `COCCn1c(=O)[nH]c2cc(C(=O)NCc3cccnc3)ccc2c1=O`, for which the “activity change, negative = growth inhibition” value is 0.434% (inactive). As for `Cc1ccc(C(=O)O)c(NC=O)c1OCc1ccccc1`, the “activity change, negative = growth inhibition” value is 34.4% (inactive). As for `CCOC(=O)c1nc(N)sc1C(=O)OCC`, the “activity change, negative = growth inhibition” value was -2.51% (inactive).

In the case of `Cc1ccc(S(=O)(=O)c2cn(Cc3ccccc3)c3cc(N4CCCC4)c(F)cc3c2=O)c(C)c1`, the Potency is 9.2 µM (active).

For the compound `C/C(=N\NC(=O)Cc1ccccc1[N+](=O)[O-])c1cccnc1`, the “activity change, negative = growth inhibition” value was 6.28% (inactive). As to `COc1ccc(CNC(=O)COC(=O)C(CCSC)N2C(=O)c3ccccc3C2=O)cc1` (stereo not given), the “activity change, negative = growth inhibition” value is -24.9% (inactive). With `O=C(Nc1cccc(C(=O)O)c1)/C(=C\c1ccccc1)NC(=O)c1ccc(Br)o1`, the “activity change, negative = growth inhibition” value is -20.8% (inactive).

Take `CCS(=O)(=O)Nc1cc(C(=O)OC)ccc1C(=O)OC`: the “activity change, negative = growth inhibition” value was -15.2% (inactive). For `O=C(NCc1ccccc1)C1=C[C@@H](C2CCCCC2)C[C@@H](OCc2ccc(CO)cc2)O1`, the Potency was 16.4 µM (active). In the case of `CCCCn1c(N)c(N(CCC(C)C)C(=O)COC(=O)c2ccc(CC)cc2)c(=O)[nH]c1=O`, the “activity change, negative = growth inhibition” value is 6.86% (inactive). Still for that read-out and setting: next, `CCC(NC(=O)C1CCCC1)c1ccc(C)cc1` (stereo not given): -3.25% (inactive).

Regarding `OC(COc1ccc(Br)cc1)CN1CCCC1` (stereo not given), the “activity change, negative = growth inhibition” value was -3.64% (inactive). On to `Cc1ccc(S(=O)(=O)N2CCOCC2)cc1NC(=O)COC(=O)c1cnccn1`, for which the “activity change, negative = growth inhibition” value was 8.82% (inactive).

Consider `O=C(Nc1ccccc1C(=O)O)c1ccc(N2C(=O)C3CC=CCC3C2=O)cc1` (stereo not given), for which the “activity change, negative = growth inhibition” value is 7.37% (inactive). Still for that read-out and setting: to `O=C(Oc1ccccc1)Oc1ccc2c(c1)oc(=O)c1ccccc12` belongs -12.5% (inactive). Same read-out and setting: to `Cc1c(OC(C)C(=O)N[C@@H](Cc2ccccc2)C(=O)O)ccc2c3c(c(=O)oc12)CCCC3` (stereo not given in full) belongs 2.69% (inactive). Same read-out and setting: next, `CCOc1ccc(NC(=O)CC(Cc2ccc(Cl)cc2)C(=O)O)cc1` (stereo not given): -15.9% (inactive); `O=C1CC2(CCCCC2)Oc2ccc(OCC(=O)N3CCOCC3)cc21`: -23.5% (inactive). `C=C(C)CNC(=S)/N=c1\scc(C)n1CC`: the Potency was 20.6 µM (active). Take `CCCCC(CCCC)c1ccc(C=Nc2ccc(/C=C/c3ccnc4ccccc34)cc2)cc1`: the Potency was 11.2 µM (active).
